Only some compounds are listed: those with a hit (about 1.7% of all), similar ones and a draw of the others.
hERG WT inh – qHTS for Inhibitors of KCHN2 3.1: Wildtype qHTS | Voltage-gated inwardly rectifying potassium channel KCNH2 (Homo sapiens), Q12809 | U2OS, BacMam KCNH2, thallium flux FluxOr; active compounds read low | activity change, % at 1.84 µM | 340,000 tested, 0.37% active;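 active = maximum activity change below -70%; inconclusive = maximum activity change between -70% and -50%; inactive = maximum activity change above -50%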; note: % is set by controls: 0 for no effect and ±100 for the full control effect
Target sequence (Q12809 whole entry, looked up): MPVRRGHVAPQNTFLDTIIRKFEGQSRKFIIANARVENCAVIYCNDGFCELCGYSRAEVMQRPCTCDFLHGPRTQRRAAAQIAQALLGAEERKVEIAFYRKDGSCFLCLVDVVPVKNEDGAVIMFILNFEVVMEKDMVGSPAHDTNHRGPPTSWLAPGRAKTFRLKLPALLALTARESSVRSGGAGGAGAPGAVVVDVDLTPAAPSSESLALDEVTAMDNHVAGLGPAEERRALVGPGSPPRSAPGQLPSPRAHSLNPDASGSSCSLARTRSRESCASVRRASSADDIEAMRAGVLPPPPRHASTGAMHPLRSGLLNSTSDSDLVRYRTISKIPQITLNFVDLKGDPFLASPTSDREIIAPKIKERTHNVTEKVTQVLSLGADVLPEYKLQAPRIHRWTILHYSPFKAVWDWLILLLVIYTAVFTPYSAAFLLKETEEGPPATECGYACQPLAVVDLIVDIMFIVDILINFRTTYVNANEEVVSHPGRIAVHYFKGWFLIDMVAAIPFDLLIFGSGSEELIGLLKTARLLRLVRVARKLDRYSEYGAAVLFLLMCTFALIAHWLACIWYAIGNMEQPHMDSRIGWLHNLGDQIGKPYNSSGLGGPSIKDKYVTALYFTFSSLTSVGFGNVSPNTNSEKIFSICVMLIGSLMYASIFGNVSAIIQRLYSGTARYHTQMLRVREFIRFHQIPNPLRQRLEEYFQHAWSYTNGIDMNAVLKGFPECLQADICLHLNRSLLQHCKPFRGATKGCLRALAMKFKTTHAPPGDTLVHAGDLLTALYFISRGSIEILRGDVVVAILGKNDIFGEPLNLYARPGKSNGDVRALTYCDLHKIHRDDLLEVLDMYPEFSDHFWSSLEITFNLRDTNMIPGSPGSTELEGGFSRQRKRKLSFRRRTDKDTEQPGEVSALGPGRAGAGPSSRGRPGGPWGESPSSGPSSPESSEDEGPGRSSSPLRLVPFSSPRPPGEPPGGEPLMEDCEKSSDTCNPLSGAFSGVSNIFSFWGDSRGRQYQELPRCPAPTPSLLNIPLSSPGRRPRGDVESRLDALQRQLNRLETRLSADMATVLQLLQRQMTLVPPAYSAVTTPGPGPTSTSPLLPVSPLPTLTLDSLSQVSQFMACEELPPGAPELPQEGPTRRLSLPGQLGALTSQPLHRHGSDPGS
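U2OS cells transduced with wild-type KCNH2 virus are loaded with FluxOr dye for 45 min, and thallium flux is measured in kinetic reads before and after stimulation buffer. Rate constants are normalized to DMSO controls.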
TRPML1 ag – qHTS for Agonists of the Human Mucolipin Transient Receptor Potential 1 (TRPML1). Mucolipin-1 (Homo sapiens), Q9GZU1. TRPML1-expressing cells, Ca2+ dye fluorescence, FDSS. activation, % (no concentration beside the values). 410,000 tested, 0.12% active. AID 624414, 2012; in the data active = activation above about 50%; inconclusive = mostly about 30% to 49%; note: 0% is about no effect
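Agonist activity was taken from a 110 s kinetic Ca2+ dye read on the FDSS after pinning compounds onto TRPML1-DL cells. The cells were seeded at 1,500/well with Tet inducer, incubated about 16 h, then dye-loaded at room temperature.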
TRPML1 inh – qHTS for Inhibitors of the Human Mucolipin Transient Receptor Potential 1 (TRPML1) | activity change, negative = inhibition, % (no concentration beside the values) | TRPML1-inducible cells, Ca2+ dye fluorescence, FDSS; active compounds read low; inhibition of EC80 agonist-evoked calcium signal | 390,000 tested, 0.02% active | Mucolipin-1 (Homo sapiens), Q9GZU1; in the data active = activity change below about -50%; inconclusive = between about -30% and that limit;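 note: stimulus is agonist 54-4 at its EC80 concentration; % is set by controls: 0 for no effect and ±100 for the full control effect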
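Tet-induced TRPML1-DL cells loaded with Ca8 no-wash calcium dye were read kinetically on FDSS. Compound addition was followed by EC80 agonist 54-4 (4 uM final); inhibition was read over 110 s.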
TRHR ag – qHTS for Small Molecule Agonists and Allosteric Enhancers of Human TRH Receptor: Primary Screen for Agonists. activation, % at 2 µM. 360,000 tested, 0.18% active. AID 493084, 2011. TRHR cells, calcium flux fluo-8, FDSS agonist mode. Thyrotropin-releasing hormone receptor (Homo sapiens), P34981; in the data active = activation above about 30%; note: 0% is about no effect
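Steps: seed TRHR cells overnight; add fluo-8 no-wash Ca dye, RT 30 min–1.5 h; record 10 s baseline; pin-transfer compounds; monitor fluorescence 1 cycle/s for the agonist window. Calcium increases flag candidate agonists.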
TRHR PAM – qHTS for Small Molecule Agonists and Allosteric Enhancers of Human TRH Receptor: Primary Screen for Enhancers; Thyrotropin-releasing hormone receptor (Homo sapiens), P34981; TRHR cells, fluo-8 calcium fluorescence, EC20 TRH enhancement; enhancement, % at 2 µM; 360,000 tested, 0.66% active; in the data active = enhancement above about 30%; note: 0% is about no effect
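TRHR-expressing cells loaded with fluo-8 calcium dye were read kinetically (ex 480/em 530) during compound addition, then stimulated with an EC20 of TRH (10 nM final). Enhancement of the Gq-mediated intracellular calcium response was scored.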
KCNH2 3.1 block – qHTS for Inhibitors of KCHN2 3.1: Mutant qHTS; AID 720553, 2013; U2OS KCNH2 3.1, thallium flux FluxOr; active compounds read low; Potassium voltage-gated channel subfamily H member 2, brain isoform KCNH2 3.1 (human); activity change, % (tested at about 1.8 µM); 340,000 tested, 0.95% active;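 active = maximum activity change below -70%; inconclusive = maximum activity change from -70% to -50%; inactive = maximum activity change above -50%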;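 note: thallium influx rate constant from kinetic fluorescence after stimulation buffer; % is set by controls: 0 for no effect and ±100 for the full control effect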
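Kinetic fluorescence (2 min after stimulation buffer) measures Tl+ influx through KCNH2 3.1 expressed by viral transduction in U2OS cells; the rate constant is normalized against DMSO controls serving as positive and negative references.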
Active calls of the source: *; i = inactive; u = inconclusive; x = no result given.

SMILES	hERG WT inh	TRPML1 ag	TRPML1 inh	TRHR ag	TRHR PAM	KCNH2 3.1 block
COc1ccc(-c2cc3ccc(OCC(N)=O)cc3oc2=O)cc1OC	-6	1	-11	1	3	-5
Cc1ccc(S(=O)(=O)N/N=C2/CC(c3ccccc3)Oc3ccccc32)cc1 (centres undefined)	-5	1	22	0	-6	-110*
Cc1ccc(Nc2nc(N)nc(CSc3nc4ccccc4s3)n2)cc1	-3	1	37	0	-1	-72*
CCOc1ccc(CN(CCO)CCO)cc1[N+](=O)[O-]	9	1	-18	0	-5	-76*
O=C(c1ccccc1)c1ccc(OCCOCCN2CCN(Cc3ccccc3)CC2)cc1	-140*	0	-6	0	4	-10
COc1ccc(/C=C2\OC(=S)N(C)C2=O)cc1	-13	0	-1	0	-1	2
CC(Oc1ccc(Br)cc1)C(=O)N1CCC(C(N)=O)CC1 (centres undefined)	-5	1	-15	1	-1	-71*
N#C/C(=C/c1ccc(-c2ccc(S(=O)(=O)N3CCOCC3)cc2)o1)C(=O)NC1CC1	-80*	-1	-2	x	x	10
CSc1ccc(NC(=O)NCc2ccccc2)cc1	1	0	22	-1	-3	19
N#CC12C(=O)NC(=O)C1(C#N)C21CCCC1 (centres undefined)	-11	0	10	x	x	2
CCS(=O)(=O)c1ncc(Cl)c(C(=O)N2CCN(c3cccc(Cl)c3)CC2)n1	x	10	-7	2	-14	x
Cc1c(C(=O)N(C)C)c2ccc(Cl)cc2n1O	0	2	-2	0	5	-107*
CCCCOC(=O)Nc1ccc2c(C)cc(=O)oc2c1	1	0	-3	0	40*	3
COc1ccccc1N1CCN(Cc2nc(N)nc(Nc3ccc(C)c(Cl)c3)n2)CC1	-7	2	-1	-2	0	-106*
CN(C)CCNC(=O)/C(=C/c1ccc(-c2cccc([N+](=O)[O-])c2)o1)NC(=O)c1ccccc1	-13	0	-7	1	-1	-6
Cc1ccc(NC(=O)/C(=C\c2cccc([N+](=O)[O-])c2)NC(=O)c2cccs2)cc1	4	1	-8	x	x	-84*
CCCN1CCC(=O)N([C@H](COc2ccccc2)CC(C)C)CC1	32	-1	9	0	1	-6
CCN(CC)c1ccc(/C=C2/C(=O)c3ccc(C(=O)O)cc3C2=O)cc1	-7	65*	-19	188*	41*	-3
Cc1noc(C)c1CSCC(=O)N1CCN(c2ccc([N+](=O)[O-])cc2)CC1	27	0	-4	0	11	-73*
O=C(Cc1ccccc1)NNC(=O)c1ccc(NC(=O)c2ccccc2)cc1	3	2	-24	0	0	9
CCC(=O)Nc1cccc(-c2nnc(SCC(=O)c3ccccc3)n2C)c1	0	2	10	0	5	-91*
CC(=O)c1cccc(N(C(=O)c2ccco2)C(C(=O)NC2CCCC2)c2ccc(N3CCOCC3)cc2)c1 (centres undefined)	i	0	-3	1	5	19
CC1CCN(CC(=O)Nc2ccc3c(c2)OCO3)CC1	-3	-1	-1	0	-2	5
FC(F)(F)Oc1ccc(Nc2nc(N3CCOCC3)nc(N3CCOCC3)n2)cc1	11	2	26	0	1	-77*
CC1CCN(S(=O)(=O)c2cccc(S(=O)(=O)N3CCOCC3)c2)CC1	2	1	-13	0	5	0
SMILES	hERG WT inh	TRPML1 ag	TRPML1 inh	TRHR ag	TRHR PAM	KCNH2 3.1 block
CCOC(=O)Cn1c(=O)oc2ccc(C)cc21	-6	1	-13	0	-5	-12
CC(=O)NC(c1ccco1)c1cc(Br)c2cccnc2c1O (centres undefined)	x	x	x	0	-6	x
COc1ccc(Nc2nc(N)nc(CN3CCN(c4ccc(F)cc4)CC3)n2)cc1	47	-1	-8	0	1	-77*
CCc1ccc(NC(=O)Cn2c(=O)n(-c3ccc(OC)cc3)c(=O)c3ccc(C(=O)NCc4ccc(C)cc4)cc32)cc1	x	0	11	-1	13	x
c1ccc(CN2CCc3[nH]c4ccccc4c3C2)cc1	19	1	-11	x	x	0
O=C(CNC(=O)c1ccc2ccccc2c1)OC(C(=O)Nc1cc(C(F)(F)F)ccc1Cl)c1ccccc1 (centres undefined)	x	x	x	3	-11	x
O=[N+]([O-])c1ccc(/C=N\N2CCN(Cc3ccccc3Cl)CC2)cc1	30	0	45	x	x	-9
O=C(NCCCN1CCCCC1)c1cc(Sc2ccc(Cl)cc2)nc2ccccc12	x	3	9	1	-1	x
Cc1ccc(CCNC(=O)CN(C)S(=O)(=O)c2ccc3c(c2)c(=O)n(C)c(=O)n3C)cc1	-10	-1	1	0	40*	20
CCCN(C(=O)CCOc1ccc(C(C)(C)C)cc1)c1c(N)n(Cc2ccccc2)c(=O)[nH]c1=O	-1	0	-3	0	0	-10
COc1ccc(C(=O)NCCSC2CCCCC2)cc1	-18	0	1	0	1	-112*
COc1ccccc1NC(=O)Nc1ccc(-n2ccc(C(F)(F)F)n2)cc1	-124*	1	76	1	11	-201*
CCN(CC)S(=O)(=O)c1ccc2oc(C(=O)NCc3ccccc3OC)c(C)c2c1	x	1	-7	1	-2	x
CC(=O)N1CCN(c2nnc(-c3ccc(C)cc3)c3ccccc23)CC1	-3	2	3	-1	5	-1
CCOC(=O)C1CCN(S(=O)(=O)c2ccc(C)c(C)c2)CC1	1	0	-11	0	32*	-12
CCOc1ccc(C2=Nn3c(nnc3-c3ccccc3)SC2)cc1Cl	-2	0	14	-1	-7	-203*

High-throughput results as filed in PubChem BioAssay.
